From PubChem BioAssay AID1026 (Columbia University Molecular Screening Center, 2008)

Target: Bifunctional epoxide hydrolase 2 (Homo sapiens) (UniProt P34913)
Assay: sEH inhibitor concentration-response potency, dose response, biochemical, human sEH, fluorescence, Infinite200 (AID 1026)
Conditions: recombinant human sEH, fluorogenic substrate, at 0.2 µM, stronger effect = higher value; call rule not given here

Chain of Bifunctional epoxide hydrolase 2 (Homo sapiens) (P34913 whole entry, looked up): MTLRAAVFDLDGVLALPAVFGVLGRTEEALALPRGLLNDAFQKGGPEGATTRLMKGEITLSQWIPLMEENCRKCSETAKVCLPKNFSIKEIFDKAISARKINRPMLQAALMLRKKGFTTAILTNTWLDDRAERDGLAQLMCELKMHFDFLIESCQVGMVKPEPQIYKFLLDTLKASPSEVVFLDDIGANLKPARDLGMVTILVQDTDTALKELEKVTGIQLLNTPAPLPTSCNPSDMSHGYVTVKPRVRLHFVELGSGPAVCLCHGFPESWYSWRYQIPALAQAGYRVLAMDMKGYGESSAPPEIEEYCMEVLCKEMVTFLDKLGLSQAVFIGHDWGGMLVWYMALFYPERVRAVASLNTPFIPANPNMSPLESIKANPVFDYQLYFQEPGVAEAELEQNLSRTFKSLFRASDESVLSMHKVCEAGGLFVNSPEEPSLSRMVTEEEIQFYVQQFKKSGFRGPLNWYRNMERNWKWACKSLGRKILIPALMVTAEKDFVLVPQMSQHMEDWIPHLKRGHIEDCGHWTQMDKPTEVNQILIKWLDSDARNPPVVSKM

inhibition, inactive:
Cc1c(Cl)c([N+](=O)[O-])nn1Cc1ccc(C(=O)N/N=C\c2cccc(Br)c2)o1 66.8%
CCc1c(C)nc2ncnn2c1N1CCC(C(=O)Nc2ccc(C)cc2)CC1 44.3%
O=C(Nc1ccc(OC(F)F)cc1)Nc1cccc(C(F)(F)F)c1 63.2%
Cc1nc2cc(NC(=O)NCCC3=CCCCC3)ccc2o1 45%
O=C(NCc1ccccc1Cl)c1ccc(Cn2cc(C(F)(F)F)ccc2=O)cc1 52.6%
O=C(c1ccc2c(=O)n(Cc3ccc4c(c3)OCO4)c(=S)[nH]c2c1)N1CCCCC1 47.4%
CCOc1ccc(NC(=O)c2ccc(F)c(S(=O)(=O)N3CCN(c4ccccn4)CC3)c2)cc1 64.3%
CC(Cc1cccs1)NC(=O)NC1CCCCC1 (stereo not given) 57.2%
Cn1c(C(=O)N2CCCC(C(=O)NCCCSC3CCCCC3)C2)cc2sccc21 (stereo not given) 49.4%
CSc1cccc(NC(=O)Nc2ccc(Cl)cc2)c1 59.3%
CCOC(=O)c1sc(NC(=O)c2ccc(C)s2)cc1C 59.1%
COC(=O)[C@@H](NC(=O)NCc1ccccc1Cl)C(C)C 61.5%
O=C(/C=C/c1cc2c(cc1Br)OCO2)NCc1ccc(Cl)cc1 60.5%
CCc1ccc(NC(=O)Nc2ccc3c(c2)N(C)C(=O)CS3)cc1 61.2%
CCOC(=O)CSc1nc2ccccc2c(=O)n1CC1CCC(C(=O)NCc2ccco2)CC1 (stereo not given) 45.6%
Cc1cc2cc(CNC(=O)NC3CCCCC3)ccc2[nH]1 60%
Cc1ccc(-n2nnnc2SCC(=O)NCCC2=CCCCC2)c(C)c1 41.9%
O=C(NCc1ccc2c(c1)OCO2)C1CCN(Cc2cnn(-c3ccccc3)c2-n2cccc2)CC1 57.2%
Cc1ccc(N(CC(=O)NC2CCCCC2)C(=O)c2ccc(C)s2)cc1 43.7%
CC(=O)NC(=S)Nc1ccc(NC(=O)COc2ccc(Cl)cc2Cl)cc1 44.2%
C/C(=N\NC(=O)Cc1cccn1C)c1cccc2ccccc12 40.4%
CCOc1ccc(NC(=O)NCCCSC2CCCCC2)cc1 54.6%
O=C(NCCc1c[nH]c2ccccc12)C1CCC(Cn2c(=S)[nH]c3ccccc3c2=O)CC1 (stereo not given) 72.7%
Cc1noc(C)c1COc1cccc(C(=O)NCc2ccccc2Cl)c1 52.4%
C=CCN1C(=O)CSc2ccc(C(=O)NCCC3=CCCCC3)cc21 55.8%
O=C(NCc1cccs1)C1CCC(CNS(=O)(=O)c2ccc(Br)s2)CC1 (stereo not given) 62.3%
O=C(Nc1ccc2c(c1)OCCO2)NC1CCCCC1 52.7%
CCc1c(C)nc2ncnn2c1N1CCC(C(=O)NCc2ccc3c(c2)OCO3)CC1 41%
O=C(NC1CCCCC1)N1CCCC(c2nc(-c3cccs3)no2)C1 (stereo not given) 65.8%
CC(Cc1cccs1)NC(=O)Nc1ccc(Cl)cc1 (stereo not given) 60.6%
O=C(NCCC1=CCCCC1)NC1CCCCC1 70.5%
COc1ccc(OC)c(/C=N/NC(=O)c2csc3ccccc23)c1 51.1%
O=C(CCCCCn1c(=S)[nH]c2ccccc2c1=O)NCc1ccc2c(c1)OCO2 59.3%
COc1ccc(NC(=O)N2CCC(c3nc(-c4cccs4)no3)CC2)cc1 62.9%
CCN(CCNC(=O)Nc1ccc(Cl)cc1)c1ccccc1 39.1%
COc1ccc(C2CCCN2C(=O)Nc2ccc(Cl)cc2)cc1OC (stereo not given) 71.3%
NNC(=O)c1cccc(COc2cccc(Br)c2)c1 37.1%
CCCCCC(=O)Nc1ccc2oc(-c3cncc(Br)c3)nc2c1 51.2%
Cc1ccccc1C(=O)N1CCN(c2ccc(NC(=O)CSc3ccc(Cl)cc3)cc2)CC1 60.1%
COc1ccc(NC(=O)N2CCCC(c3nc(-c4ccc(C(C)C)cc4)no3)C2)cc1 (stereo not given) 64.5%
